Measurements as given in PubChem BioAssay AID1259324 (C. David Weaver Laboratory, Vanderbilt University, 2017).
The campaign covered roughly 34,000 compounds. Fewer than 10 were called active.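 How the source made its calls: active means primary screen hit, no activity in plain HEK293 cells, and in GIRK2-only cells above 5% efficacy rising with concentration; inactive means the rest, including fluorescent compounds.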 Only a sample is shown.

target: G protein-activated inward rectifier potassium channel 2 (Homo sapiens) (UniProt P48051); test: activators of NPY4-receptor-primed GIRK2 channels, summary, cell-based, HEK293, thallium flux (AID 1259324); details: HEK293 GIRK2/NPY4 cells, thallium flux fluorescence
Sequence (P48051 whole entry, looked up): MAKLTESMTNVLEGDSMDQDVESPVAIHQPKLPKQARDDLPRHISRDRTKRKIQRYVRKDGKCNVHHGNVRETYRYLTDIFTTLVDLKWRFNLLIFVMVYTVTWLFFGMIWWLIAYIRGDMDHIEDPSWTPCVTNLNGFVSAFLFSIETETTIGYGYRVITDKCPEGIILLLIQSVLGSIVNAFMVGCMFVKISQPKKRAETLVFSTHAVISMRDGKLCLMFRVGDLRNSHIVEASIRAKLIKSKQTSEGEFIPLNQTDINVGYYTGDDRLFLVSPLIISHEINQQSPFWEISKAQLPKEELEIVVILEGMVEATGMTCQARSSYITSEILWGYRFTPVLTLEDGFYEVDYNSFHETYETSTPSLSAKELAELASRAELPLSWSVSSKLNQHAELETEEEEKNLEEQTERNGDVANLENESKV

outcome, inactive:
COc1ccc(NC(=O)c2ccc(C(F)(F)F)cc2)cc1N1CCCC1=O
O=C(NC1CC(=O)N(C2CC2)C1)c1ccc(-n2cccc2)cc1 (centres undefined)
O=C(c1cccc(Cl)c1)N1CCOC(c2ccc(C(F)(F)F)cc2)C1 (centres undefined)
CC1CCN(C(=O)CN2CCN(c3nccn3-c3cccc(Cl)c3)CC2)CC1
COc1cccc(C(=O)NNC(=O)c2ccc(=O)n(Cc3ccccc3)c2)c1OC
O=C(NCCCO)C(=O)Nc1ccc2c(c1)OCCO2
O=C(CSc1nc2ccsc2c(=O)n1CCc1ccccc1)Nc1ccccc1F
COCCNc1oc2c(c1-c1ccc([N+](=O)[O-])cc1)c(=O)oc1ccc(C)cc12
O=C(CN1CCOCC1)Nc1ccccc1-c1nc2ccccc2[nH]c1=O
O=S1(=O)CCC(n2nc(-c3ccco3)cc2NS(=O)(=O)c2cccc(Cl)c2)C1 (centres undefined)
CC(C)(C)OC(=O)C1=NN(c2ccc(Cl)cc2)c2ncccc2S1(=O)=O
CCn1nnc2c(NCc3ccccc3OC)ncnc21
Cc1ccc(C(CNC(=O)C(=O)NCc2ccccc2)N2CCOCC2)cc1 (centres undefined)
CS(=O)(=O)N1CCN(CCNC(=O)c2ccc([N+](=O)[O-])o2)CC1
O=C(NCc1cccs1)C(=O)NCC1CCN(C(=O)/C=C/c2ccco2)CC1
O=C(NCc1cccs1)C(=O)NCC1CCCO1 (centres undefined)
COc1ccc(OC)c(CNC(=O)c2snc(-c3cccc(F)c3)c2N)c1
COc1ccc(CCNC(=O)COc2ccccc2Br)cc1OC
COc1cc(C)c(C)cc1S(=O)(=O)N1CCN(c2ccc(-c3cccnc3)nn2)CC1
COc1ccc(S(=O)(=O)CCCC(=O)Nc2nc(-c3ccc([N+](=O)[O-])cc3)cs2)cc1
Cc1nc(NCCNC(=O)Nc2ccccc2)cc(-n2cccn2)n1
CCN1CCc2nc(-c3ccccc3)n(CC(=O)Nc3cc(OC)cc(OC)c3)c(=O)c2C1
O=C(NCCC1=CCCCC1)C(=O)Nc1cccc(N2CCCCC2=O)c1
O=C(CN1CC(c2nc(-c3ccsc3)no2)C1)NCCc1ccccc1
Cc1nn(-c2nc(C)c(C)c(=O)[nH]2)c(C)c1CCC(=O)Nc1ccc(C(F)(F)F)cc1
O=C(Cc1ccc(NS(=O)(=O)C2CC2)cc1)NCC(F)(F)F
O=C(Cc1csc(-n2cccc2)n1)Nc1nc2ccccc2s1
Cc1cccc(NC(=O)N2CCN(c3ccc4nnc(C5CC5)n4n3)CC2)c1C
CCOc1ccc2nc(NC(=O)Cn3cnc(C(C)C)cc3=O)sc2c1
